# Results from PubChem BioAssay (NCATS).
# Where “and” joins values, the source holds several entries; their conditions need not be identical. Equal entries are not always repeated. Results filed as inconclusive are left out. Entries that show only a call come without a potency. Calls of active or inactive are those of the source. Unless noted, calls follow the shape of the dose curve; as a rule, active = well fitted curve in the direction sought with a large enough effect; inconclusive = small, poorly fitted or top-dose-only effect, or another doubt; inactive = no such curve, though single readings can be large; an effect the other way counts as inactive or inconclusive.
# Columns and labels:
# [1] = Primary qHTS for inhibitors of nuclear receptor binding SET domain protein 2 (NSD2) in an isogenic RCH-ACV NSD2 p.E1099K mutant (9B) (AID 1645876); also: potency is read from the fitted curve at half-maximal effect; nearly all actives have a fitted effect of over 70% in size
# [2] = biological target: Tyrosine-protein kinase Yes (Homo sapiens) (UniProt P07947); assay: qHTS for small molecule inhibitors of Yes1 kinase: Primary Screen (AID 686947); also: potency is read from the fitted curve at half-maximal effect; nearly all actives have a fitted effect of over 60% in size
# Outline: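 ADP-Glo luminescence reports ADP formed by 4 nM Yes1 phosphorylating poly(E4Y) (0.3 mg/mL) with 0.1 mM ATP for 60 min at room temperature, following 20 min compound preincubation; normalised between DMSO wells with and without enzyme.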
# [3] = qHTS for small molecule inhibitors of Yes1 kinase: Counter Assay (AID 686950);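 also: no kinase present so only ADP-Glo detection of a fixed ADP amount is tested; luminescence from ADP-Glo reporting ADP in a fixed ATP and ADP mixture; series mostly up to about 77 µM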
# Outline: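 ADP-Glo luminescence read after a 60 min room-temperature incubation of compound with an ATP/ADP mix (0.08 mM/0.02 mM) and no kinase, following a 20 min compound preincubation. Signal scaled between ATP+ADP (max) and 0.1 mM ATP-only (min) wells; Tris pH 7.5, Mg2+, DTT.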
# [4] = biological target: Ferritin light chain (Equus caballus) (UniProt P02791); assay: qHTS Validation Assay for Identification of Novel General Anesthetics (AID 2323); also: series mostly up to about 77 µM
# Outline: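 Horse-spleen apoferritin (10 uM) in PBS with 50% saturated 1-aminoanthracene; compounds pin-transferred, 10 min at room temperature. Fluorescence read at 380/535 nm, normalized to free 1-AMA and 1-AMA/apoferritin values; four-parameter Hill fit.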
# [5] = biological target: RecQ-like DNA helicase BLM (Homo sapiens) (UniProt P54132); assay: qHTS Validation Assay for Inhibitors of Bloom's syndrome helicase (BLM) (AID 2364)
# Outline: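 Forked 20-bp duplex substrate (200 nM, TAMRA/BHQ-2) plus 2 mM ATP added after 15 min compound preincubation with 50 nM enzyme, pH 8.0, poly(dI-dC) 2.5 ug/ml. Strand separation followed by fluorescence (525/598 nm) over 2 h, normalized to enzyme-free and DMSO controls.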
# [6] = biological target: Cytochrome P450 3A4 (Homo sapiens) (UniProt P08684); assay: qHTS for inhibitors of CYP3A4 against the NCATS DSHEA and TCM libraries (AID 1919971);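 also: inhibition lowers luminescence from luciferin made by CYP3A4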
# Outline: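 Concentration-response screening with isoform-matched pro-luciferin substrates. The CYP reaction was initiated by NADPH regenerating solution and ran 30-45 min in darkness at room temperature.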
# [7] = biological target: Cytochrome P450 1A2 (Homo sapiens) (UniProt P05177); assay: qHTS for inhibitors of CYPIA2 against the NCATS DSHEA and TCM libraries (AID 1919976);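 also: light from luciferin formed by CYP1A2 from a pro-luciferin substrate; series mostly up to about 37 µM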
# Outline: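 Enzyme and pro-luciferin substrate, or substrate alone as no-enzyme background, are pre-incubated with test samples for 15 min at room temperature. NADPH regeneration system (1x final) initiates a 30-45 min dark reaction; luciferase detection reagent follows before luminescence reading.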
# [8] = qHTS assay for small molecule antagonists of peroxisome proliferator-activated receptor delta signaling (AID 588535; active = well fitted inhibition curve with a large enough effect in the signal ratio, with a control signal flat, not every such curve was filed as active; the % refers to the signal ratio;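 as to max response: cells co-treated with a PPAR-delta agonist as stimulator during compound exposure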); conditions: HEK293T PPARd-UAS-bla, beta-lactamase FRET ratio, 18 h; 460 nm channel
# Outline: (§1)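 Titrations were run on PPAR-delta-UAS-bla HEK293T cells in charcoal/dextran-stripped serum, incubated 18 h at 37 C. CCF4 fluorescence (460/530 nm) after 2 h RT; Hill equation yields IC50 and maximal response.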
# [9] = biological target: Peroxisome proliferator-activated receptor delta (Homo sapiens) (UniProt Q03181); assay: as above
# Outline: as §1
# [10] = biological target: Vitamin D3 receptor (Homo sapiens) (UniProt P11473); assay: qHTS assay for small molecule antagonists of vitamin D receptor signaling (AID 588541; calls by dose curve;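 also: receptor activated by calcitriol during compound treatment; series mostly up to about 77 µM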)
# Outline: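 Antagonist-mode beta-lactamase reporter assay: HEK293T VDR-UAS-bla cells were exposed to titrated compound alongside 1-alpha,25-dihydroxyvitamin D3 at 3 nM final for 16 h. Values were normalized to the 50 nM agonist control and DMSO basal, with IC50 and efficacy from Hill equation fits.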
# [11] = biological target: Vitamin D3 receptor (Homo sapiens) (UniProt P11473); assay: qHTS assay for small molecule agonists of vitamin D receptor signaling (AID 588543; calls by dose curve)
# Outline: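 VDR-UAS-bla HEK293T cells, 2000/well, 2% charcoal-stripped FBS; compound titration 16 h at 37 C; CCF4 beta-lactamase ratio read. Normalized to 50 nM 1-alpha,25-dihydroxyvitamin D3 (100%) and DMSO; Hill fit gives EC50, efficacy.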
# [12] = biological target: Thyroid hormone receptor beta (Homo sapiens) (UniProt P10828); assay: qHTS assay for small molecule antagonists of thyroid hormone receptor beta signaling (AID 588547; active = well fitted inhibition curve with a large enough effect in the signal ratio, with a control signal flat, not every such curve was filed as active; the % refers to the signal ratio;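 also: cells stimulated with 0.4 nM T3 agonist during compound exposure; series mostly up to about 77 µM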); conditions: TR-UAS-bla HEK293, beta-lactamase ratio, antagonist mode, 18 h
# Outline: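 Inhibition of T3-driven (0.4nM final) beta-lactamase reporter activity was measured over 0.59 nM to 92 uM compound after 18 h at 37 C. The cells were GripTite HEK293 TR-UAS-bla in charcoal/dextran-stripped serum, with CCF4 ratio read-out and IC50 from Hill fits.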
# [13] = biological target: Peroxisome proliferator-activated receptor alpha (Homo sapiens) (UniProt Q07869); assay: qHTS assay for small molecule agonists of the peroxisome proliferator-activated receptor alpha (PPARalpha) signaling pathway (AID 651778); conditions: PathHunter PPARalpha complementation, chemiluminescence, 6 h; stronger effect = higher value
# Outline: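 Chemiluminescence from complemented enzyme reported PPARalpha activation in cells after 6 hr of compound treatment at 37 C. The detection reagent was incubated for 60 min at room temperature, and compounds were scored as agonists.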
# [14] = qHTS assay for small molecule agonists of the antioxidant response element (ARE) signaling pathway measured by Nrf2-dependant transcriptional activity - cell viability counter screen (AID 720653; active = well fitted curve in the direction sought with a large enough effect in the repeat runs; an effect the other way counts as inactive or inconclusive); conditions: ARE-bla HepG2 viability, CellTiter-Glo ATP luminescence, 16 h; max response: stronger effect = lower value
# Outline: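 Cytotoxicity counter screen: intracellular ATP quantified by CellTiter-Glo luminescence in the same ARE-bla HepG2 plates, after 16 h compound exposure and a 2 h beta-lactamase substrate step.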
# [15] = qHTS assay for cell viability of HEK293 cells (AID 743288); conditions: ATP luminescence (CellTiter-Glo), 18 h; max response: stronger effect = lower value; also: nearly all actives have a fitted effect of over 50% in size
# Outline: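 Steps: plate 2,000 parental HEK293 cells per well; incubate ≥5 h, 37 C; add compounds in DMSO; incubate 18 h, 37 C; add CellTiter-Glo; wait 30 min at room temperature; read luminescence.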
# [16] = qHTS assay for cell viability of the p53RE-bla HCT-116 cell line (AID 743292); also: nearly all actives have a fitted effect of over 55% in size
# Outline: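 Luminescent ATP quantitation (CellTiter-Glo) served as the viability read-out; reagent was added after 16 h compound exposure at 37 C and read after 30 min at room temperature. Cells: p53RE-bla HCT-116, 4,000 per well.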
# [17] = biological target: Nuclear receptor subfamily 1 group I member 2 (Rattus norvegicus) (UniProt Q9R1A7); assay: qHTS assay for small molecule activators of the rat pregnane X receptor (rPXR) signaling pathway (AID 651751; call rule not given here); conditions: rPXR reporter cells, luciferase (One-Glo), 24 h
# [18] = qHTS assay for small molecule activators of the human pregnane X receptor (PXR) signaling pathway (AID 720659; call rule not given here)
# [19] = qHTS for differential inhibitors of proliferation of Plasmodium falciparum line GB4 (AID 1816); conditions: Potency: Plasmodium falciparum GB4 proliferation inhibition;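 also: parasite growth measured after 72 h incubation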
# [20] = biological target: Voltage-gated inwardly rectifying potassium channel KCNH2 (Homo sapiens) (UniProt Q12809); assay: qHTS Assay for Small Molecule Inhibitors of the Human hERG Channel Activity (AID 588834);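 also: top concentration of the series differs between compounds; lower thallium flux fluorescence means stronger hERG block; nearly all actives have a fitted effect of over 50% in size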
# Outline: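 Thallium serves as surrogate for K+ influx through BacMam-delivered hERG in U2OS cells. Compounds are added for about 10 minutes after dye loading; stimulation buffer then starts flux, monitored kinetically on FDSS.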
# Chain of Peroxisome proliferator-activated receptor alpha (Homo sapiens) (Q07869 whole entry, looked up): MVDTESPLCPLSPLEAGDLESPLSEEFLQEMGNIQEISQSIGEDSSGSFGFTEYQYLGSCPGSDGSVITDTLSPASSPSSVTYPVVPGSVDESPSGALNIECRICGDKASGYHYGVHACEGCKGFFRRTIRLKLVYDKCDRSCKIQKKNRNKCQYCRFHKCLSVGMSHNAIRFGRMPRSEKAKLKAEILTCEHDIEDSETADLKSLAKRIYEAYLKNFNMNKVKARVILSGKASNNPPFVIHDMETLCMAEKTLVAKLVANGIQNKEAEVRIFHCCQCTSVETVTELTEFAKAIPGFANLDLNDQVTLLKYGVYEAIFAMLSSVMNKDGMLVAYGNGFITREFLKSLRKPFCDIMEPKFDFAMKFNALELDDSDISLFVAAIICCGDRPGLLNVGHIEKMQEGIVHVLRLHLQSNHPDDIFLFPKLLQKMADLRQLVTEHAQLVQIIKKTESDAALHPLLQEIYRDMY
# Chain of Vitamin D3 receptor (Homo sapiens) (P11473 whole entry, looked up): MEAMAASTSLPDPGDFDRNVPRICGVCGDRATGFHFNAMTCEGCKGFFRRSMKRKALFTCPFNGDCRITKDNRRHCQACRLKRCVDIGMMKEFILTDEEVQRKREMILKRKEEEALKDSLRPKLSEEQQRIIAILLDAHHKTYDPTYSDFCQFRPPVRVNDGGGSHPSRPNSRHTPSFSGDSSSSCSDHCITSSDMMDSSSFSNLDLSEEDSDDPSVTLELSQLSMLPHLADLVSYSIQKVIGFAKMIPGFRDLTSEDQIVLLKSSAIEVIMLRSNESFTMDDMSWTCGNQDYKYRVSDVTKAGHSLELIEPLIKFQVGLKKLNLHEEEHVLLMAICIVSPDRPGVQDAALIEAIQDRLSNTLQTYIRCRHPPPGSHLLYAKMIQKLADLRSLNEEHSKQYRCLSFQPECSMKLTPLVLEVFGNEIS
# Chain of Peroxisome proliferator-activated receptor delta (Homo sapiens) (Q03181 whole entry, looked up): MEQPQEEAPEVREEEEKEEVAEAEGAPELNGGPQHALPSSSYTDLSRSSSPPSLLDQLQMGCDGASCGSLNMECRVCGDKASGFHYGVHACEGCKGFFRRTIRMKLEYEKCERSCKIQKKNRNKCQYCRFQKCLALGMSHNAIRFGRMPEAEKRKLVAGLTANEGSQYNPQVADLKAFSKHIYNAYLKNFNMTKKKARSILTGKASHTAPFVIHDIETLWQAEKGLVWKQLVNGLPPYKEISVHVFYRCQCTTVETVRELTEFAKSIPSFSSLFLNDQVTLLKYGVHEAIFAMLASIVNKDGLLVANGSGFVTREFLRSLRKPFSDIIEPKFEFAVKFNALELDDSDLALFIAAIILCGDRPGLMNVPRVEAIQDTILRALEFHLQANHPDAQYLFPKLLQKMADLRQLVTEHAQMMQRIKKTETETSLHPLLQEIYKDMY
# Chain of Cytochrome P450 1A2 (Homo sapiens) (P05177 whole entry, looked up): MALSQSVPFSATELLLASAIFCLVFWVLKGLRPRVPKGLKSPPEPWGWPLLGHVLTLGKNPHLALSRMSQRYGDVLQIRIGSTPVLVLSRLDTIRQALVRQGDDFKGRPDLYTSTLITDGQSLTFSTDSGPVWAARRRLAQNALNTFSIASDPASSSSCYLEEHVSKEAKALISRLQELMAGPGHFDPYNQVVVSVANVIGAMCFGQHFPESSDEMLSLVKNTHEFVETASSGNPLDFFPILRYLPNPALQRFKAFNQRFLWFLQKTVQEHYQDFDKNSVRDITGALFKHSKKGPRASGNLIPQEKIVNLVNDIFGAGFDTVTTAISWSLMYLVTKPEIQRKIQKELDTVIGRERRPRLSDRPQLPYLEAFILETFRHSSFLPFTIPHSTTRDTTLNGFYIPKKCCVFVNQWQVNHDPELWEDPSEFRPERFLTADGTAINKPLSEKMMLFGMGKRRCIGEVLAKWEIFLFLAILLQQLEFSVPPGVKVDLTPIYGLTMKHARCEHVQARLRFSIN
# Chain of Tyrosine-protein kinase Yes (Homo sapiens) (P07947 whole entry, looked up): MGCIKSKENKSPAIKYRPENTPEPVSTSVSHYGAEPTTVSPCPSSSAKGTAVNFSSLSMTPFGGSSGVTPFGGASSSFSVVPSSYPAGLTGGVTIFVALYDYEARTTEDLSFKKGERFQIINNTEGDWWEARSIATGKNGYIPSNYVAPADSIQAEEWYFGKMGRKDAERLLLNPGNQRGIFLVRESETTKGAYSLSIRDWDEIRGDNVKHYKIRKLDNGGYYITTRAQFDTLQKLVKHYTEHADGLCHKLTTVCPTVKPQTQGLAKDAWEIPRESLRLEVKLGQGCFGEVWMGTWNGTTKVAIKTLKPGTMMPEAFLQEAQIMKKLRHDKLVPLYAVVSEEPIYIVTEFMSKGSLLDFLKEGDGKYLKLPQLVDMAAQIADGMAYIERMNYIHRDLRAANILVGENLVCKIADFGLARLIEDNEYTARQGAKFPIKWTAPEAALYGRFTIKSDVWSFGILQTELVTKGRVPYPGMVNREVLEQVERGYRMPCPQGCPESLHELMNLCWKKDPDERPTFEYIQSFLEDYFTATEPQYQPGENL
# Chain of Nuclear receptor subfamily 1 group I member 2 (Rattus norvegicus) (Q9R1A7 whole entry, looked up): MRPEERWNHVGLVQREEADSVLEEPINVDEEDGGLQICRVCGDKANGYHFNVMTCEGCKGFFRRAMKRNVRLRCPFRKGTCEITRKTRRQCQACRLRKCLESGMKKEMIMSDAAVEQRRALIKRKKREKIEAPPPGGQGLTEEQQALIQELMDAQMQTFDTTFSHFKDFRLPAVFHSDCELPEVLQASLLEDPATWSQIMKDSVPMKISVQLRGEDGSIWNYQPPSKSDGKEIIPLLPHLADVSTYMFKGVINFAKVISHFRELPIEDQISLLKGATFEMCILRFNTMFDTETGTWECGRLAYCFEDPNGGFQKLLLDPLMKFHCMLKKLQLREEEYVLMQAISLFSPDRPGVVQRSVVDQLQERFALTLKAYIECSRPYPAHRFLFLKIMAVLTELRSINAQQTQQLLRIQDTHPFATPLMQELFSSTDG
# Chain of RecQ-like DNA helicase BLM (Homo sapiens) (P54132 whole entry, looked up): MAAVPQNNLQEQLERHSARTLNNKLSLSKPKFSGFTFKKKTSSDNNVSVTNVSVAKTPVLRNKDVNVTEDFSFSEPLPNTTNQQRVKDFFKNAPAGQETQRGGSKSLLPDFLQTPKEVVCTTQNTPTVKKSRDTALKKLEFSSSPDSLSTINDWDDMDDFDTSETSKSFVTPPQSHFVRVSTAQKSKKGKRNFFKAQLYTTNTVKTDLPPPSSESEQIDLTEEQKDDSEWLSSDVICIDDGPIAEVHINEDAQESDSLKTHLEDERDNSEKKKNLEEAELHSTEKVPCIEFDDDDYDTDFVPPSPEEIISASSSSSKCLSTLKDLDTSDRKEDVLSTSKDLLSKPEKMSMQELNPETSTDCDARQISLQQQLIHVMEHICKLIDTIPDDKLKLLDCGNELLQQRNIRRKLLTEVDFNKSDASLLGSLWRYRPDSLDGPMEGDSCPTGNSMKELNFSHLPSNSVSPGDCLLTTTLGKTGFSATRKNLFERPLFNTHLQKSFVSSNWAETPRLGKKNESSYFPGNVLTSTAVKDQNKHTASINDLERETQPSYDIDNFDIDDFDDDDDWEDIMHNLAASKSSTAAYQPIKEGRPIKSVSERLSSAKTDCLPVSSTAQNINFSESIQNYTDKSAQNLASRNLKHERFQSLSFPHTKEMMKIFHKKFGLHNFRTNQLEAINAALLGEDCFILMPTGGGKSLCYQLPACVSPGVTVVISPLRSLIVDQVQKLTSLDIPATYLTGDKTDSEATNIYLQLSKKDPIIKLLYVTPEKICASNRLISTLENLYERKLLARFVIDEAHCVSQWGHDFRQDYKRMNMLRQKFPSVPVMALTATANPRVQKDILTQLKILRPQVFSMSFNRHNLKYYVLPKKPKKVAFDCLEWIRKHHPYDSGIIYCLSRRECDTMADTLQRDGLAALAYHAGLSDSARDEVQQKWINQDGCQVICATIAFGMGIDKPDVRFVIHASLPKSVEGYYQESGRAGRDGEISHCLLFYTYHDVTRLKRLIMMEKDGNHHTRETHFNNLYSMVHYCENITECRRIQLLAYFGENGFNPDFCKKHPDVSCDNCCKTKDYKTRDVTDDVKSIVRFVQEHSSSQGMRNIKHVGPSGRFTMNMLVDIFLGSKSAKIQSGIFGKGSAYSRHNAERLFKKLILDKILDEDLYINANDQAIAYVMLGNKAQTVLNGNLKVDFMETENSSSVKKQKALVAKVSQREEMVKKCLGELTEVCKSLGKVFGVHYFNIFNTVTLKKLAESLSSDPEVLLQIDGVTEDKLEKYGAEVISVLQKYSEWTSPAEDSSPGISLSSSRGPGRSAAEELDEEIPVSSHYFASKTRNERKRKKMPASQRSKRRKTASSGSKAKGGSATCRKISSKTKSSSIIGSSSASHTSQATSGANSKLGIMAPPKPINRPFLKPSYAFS
# Chain of Thyroid hormone receptor beta (Homo sapiens) (P10828 whole entry, looked up): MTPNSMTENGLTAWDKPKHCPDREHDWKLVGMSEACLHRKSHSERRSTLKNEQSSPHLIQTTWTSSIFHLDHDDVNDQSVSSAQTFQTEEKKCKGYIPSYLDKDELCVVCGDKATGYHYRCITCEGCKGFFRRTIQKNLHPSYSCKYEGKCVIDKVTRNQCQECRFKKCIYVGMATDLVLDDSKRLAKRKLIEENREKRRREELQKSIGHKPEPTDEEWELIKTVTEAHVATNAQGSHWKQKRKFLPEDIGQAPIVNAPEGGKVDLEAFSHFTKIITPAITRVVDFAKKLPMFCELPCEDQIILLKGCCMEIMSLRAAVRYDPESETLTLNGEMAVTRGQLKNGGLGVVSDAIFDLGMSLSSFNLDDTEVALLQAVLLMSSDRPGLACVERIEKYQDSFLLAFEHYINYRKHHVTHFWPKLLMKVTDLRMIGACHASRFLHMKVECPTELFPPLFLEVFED
# Chain of Ferritin light chain (Equus caballus) (P02791 2-175 limits assumed): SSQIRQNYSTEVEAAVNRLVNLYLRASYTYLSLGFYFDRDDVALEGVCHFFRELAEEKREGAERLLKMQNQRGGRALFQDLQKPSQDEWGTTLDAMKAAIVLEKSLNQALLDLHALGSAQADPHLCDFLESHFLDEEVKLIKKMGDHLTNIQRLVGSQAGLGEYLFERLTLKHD
structure (smiles),measurement,setting,value
CCN(CC)CC1CCN(c2ncc3ncnc(Nc4ccc(F)c(Cl)c4)c3n2)CC1,Potency,[1],9.2 µM (active)
Fc1ccc(-c2nc3n(c2-c2ccncc2)CCS3)cc1,Potency,[2],0.519 µM (active)
same,outcome,[3],inactive
NCCNS(=O)(=O)c1cccc2cnccc12,outcome,[4],inactive
same,Potency,[5],inactive
CC/C=C\C/C=C\C/C=C\C/C=C\C/C=C\CCCCCC(=O)O,outcome,[6],inactive
same,outcome,[7],inactive
CC(C)=CCC/C(C)=C/CC/C(C)=C/CO,max response,[8],-3.54%
same,outcome,[9],inactive
same,Potency,[10],inactive
same,outcome,[11],inactive
same,activity change % (negative = inhibition),[12],1.19% (inactive)
same,max response,[13],2.41% (inactive)
same,max response,[14],-6.95% (inactive)
same,max response,[15],-6.29% (inactive)
same,Potency,[16],inactive
same,max response,[17],-1.6% (inactive)
same,outcome,[18],inactive
C[N+](C)(C)CCC(=O)c1cccc2ccccc12,Potency,[19],inactive
same,Potency,[20],inactive
CC(=O)[C@H]1[C@H](C#N)C[C@H]2[C@@H]3CC=C4C[C@@H](O)CC[C@]4(C)[C@H]3CC[C@@]21C,max response,[13],-0.257% (inactive) and 0.0087% (inactive)
same,max response,[14],-9.55% (inactive) and -3.25% (inactive)
same,max response,[15],-20.6% (inactive) and -13.5% (inactive)
same,Potency,[16],inactive
